Compound activity (PubChem)
Most compounds without a hit are left out; they make up all but 6.6% or so of the library.
Mdm2 MdmX PPI: inhibitors of human Mdm2/MdmX interaction. O15151+Q00987. SaOS-2 split-luciferase Mdm2/MdmX complementation, luminescence. inhibition, % at 8 µM. 330,000 compounds, 3% hits. AID 485346;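 active = inhibition of at least 50% at 8 µM in the primary screen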
Target sequence (O15151 whole entry, looked up): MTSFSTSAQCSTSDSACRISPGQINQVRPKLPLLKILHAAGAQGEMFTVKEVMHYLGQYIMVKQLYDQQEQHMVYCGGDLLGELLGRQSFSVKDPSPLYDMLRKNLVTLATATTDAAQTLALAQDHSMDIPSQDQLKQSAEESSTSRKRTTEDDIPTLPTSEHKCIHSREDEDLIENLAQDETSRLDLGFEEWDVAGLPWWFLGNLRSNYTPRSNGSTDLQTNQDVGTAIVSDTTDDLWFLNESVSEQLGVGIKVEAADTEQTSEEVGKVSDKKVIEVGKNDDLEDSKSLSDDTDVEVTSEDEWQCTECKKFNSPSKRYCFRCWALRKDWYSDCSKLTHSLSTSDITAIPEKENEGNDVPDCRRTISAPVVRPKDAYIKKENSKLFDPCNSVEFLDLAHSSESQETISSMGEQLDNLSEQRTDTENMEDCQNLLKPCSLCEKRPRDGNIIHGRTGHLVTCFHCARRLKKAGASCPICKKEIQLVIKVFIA
Target sequence (Q00987 whole entry, looked up): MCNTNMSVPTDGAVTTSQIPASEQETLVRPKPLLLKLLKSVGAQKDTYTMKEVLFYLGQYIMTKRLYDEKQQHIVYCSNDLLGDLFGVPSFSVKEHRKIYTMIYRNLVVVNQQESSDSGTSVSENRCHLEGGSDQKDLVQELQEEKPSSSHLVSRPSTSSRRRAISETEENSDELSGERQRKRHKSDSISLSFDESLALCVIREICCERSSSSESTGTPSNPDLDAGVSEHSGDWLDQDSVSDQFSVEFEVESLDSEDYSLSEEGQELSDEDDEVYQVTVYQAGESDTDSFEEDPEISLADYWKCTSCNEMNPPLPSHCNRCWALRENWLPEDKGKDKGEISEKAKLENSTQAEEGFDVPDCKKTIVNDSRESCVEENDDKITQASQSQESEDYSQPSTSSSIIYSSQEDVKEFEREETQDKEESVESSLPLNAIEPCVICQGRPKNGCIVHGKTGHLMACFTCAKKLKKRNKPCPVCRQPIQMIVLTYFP
CSC inhib: blocks cancer stem cells | cancer stem cell-like cells viability, luminescence | inhibition, % at 7.5 µM | 300,000 compounds, 1.1% hits | AID 2717; in the data active = inhibition above about 75%; tested in HMLE shEcad cells
Beta cell apopt: blocks beta cell apoptosis. INS-1E cytokine-induced death, ATP luminescence, 48 h; percent of positive-control rescue, neutral wells zero. 300,000 compounds, 0.8% hits. AID 435005. protection from apoptosis, % (concentration not given with the values);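 active = Every replicate reaches about 75%, or at least half do and their mean reaches it too, limit read from the data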;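 also: 0% = cytokine-treated negative control wells and 100% = positive control rescue; higher means more ATP so stronger rescue from cytokine killing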
Gli-Sufu block: blocks Gli-Sufu signaling in a luciferase reporter. Sufu-KO-LIGHT fibroblasts, Gli luciferase reporter luminescence. inhibition, % at 5 µM. 340,000 compounds, 0.74% hits. AID 588413;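 active = inhibition above about 55%, limit read from the data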;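 also: 0% = DMSO-treated cells and 100% = wells with medium but no cells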
GRIN3A LBD mod: modulators (binders) of human NR3A ligand-binding domain. NR3A LBD differential scanning fluorimetry, Tm shift; 0% = protein alone, 100% = glycine-bound protein. Tm shift relative to glycine control, % at 25 µM. 340,000 compounds, 2.5% hits. AID 1259313;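 active = melting temperature shift of at least 10% of the positive control shift, at one fixed dose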
MPTP inh: permeability transition pore inhibition; isolated mouse mitochondria, Ca2+ swelling absorbance, 30 min; inhibition, % at 10 µM; 360,000 compounds, 1.4% hits;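 active = inhibition of 50% or more, scaled per plate between neutral and stimulator controls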;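 also: 0% = DMSO wells given calcium and 100% = 1 mM EGTA wells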
Starred values were filed as active, the others as inactive.

How did O=C(NC(Cc1c[nH]c2ccccc12)C(=O)N/N=C/c1ccc(Cl)cc1)c1cccs1 (stereo unspecified) do in these assays?
Mdm2 MdmX PPI: -10.6; CSC inhib: 33.5; Beta cell apopt: -0.5; Gli-Sufu block: -2.1; GRIN3A LBD mod: 19.5*; MPTP inh: 0.5

What do the screens show for `Cc1nc2c(-c3ccccc3)c(C)nn2c(C)c1CCC(=O)NCc1ccco1`?
Mdm2 MdmX PPI: -11.4; CSC inhib: 2.2; Beta cell apopt: 3.0; Gli-Sufu block: 3.1; GRIN3A LBD mod: -0.5; MPTP inh: -1.0

Results for CN(C)c1cccc(C(=O)N/N=C/c2ccsc2)c1 ?
Mdm2 MdmX PPI: -34.9; CSC inhib: 4.2; Beta cell apopt: 0.4; Gli-Sufu block: -64.8; GRIN3A LBD mod: 0.7; MPTP inh: 3.7

How did Cc1ccc(-n2c(=O)[nH]c3c(C(N)=O)nc(C(C)C)nc32)cc1 do in these assays?
Mdm2 MdmX PPI: 10.7; CSC inhib: 1.4; Beta cell apopt: 1.4; Gli-Sufu block: -13.2; GRIN3A LBD mod: -5.1; MPTP inh: 0.6

What do the screens show for `O=C(/C=C/c1cccc([N+](=O)[O-])c1)NCc1ccco1`?
Mdm2 MdmX PPI: 7.3; CSC inhib: -5.0; Beta cell apopt: -3.2; Gli-Sufu block: -4.0; GRIN3A LBD mod: 1.4; MPTP inh: -2.0

Results for CCCS(=O)(=O)NC(=O)C1(C)CCN(C(=O)c2ccc(OC(F)F)cc2)C1 (stereo unspecified) ?
MPTP inh: 0.2

How did COc1ccccc1/C=C1\SC(=S)N(CCC(=O)NCCCn2ccnc2)C1=O do in these assays?
Mdm2 MdmX PPI: 6.6; CSC inhib: 99.6*; Gli-Sufu block: -6.3; GRIN3A LBD mod: -1.1; MPTP inh: -1.4

Results for O=C(COc1ccc(/C=N/NC(=O)c2ccncc2)cc1)Nc1cccc([N+](=O)[O-])c1 ?
Mdm2 MdmX PPI: -20.0; CSC inhib: 10.6; Beta cell apopt: -5.4; Gli-Sufu block: -24.7; GRIN3A LBD mod: 16.5*; MPTP inh: 0.0

How did CC(=O)Nc1ccc(/C=C/c2ccc3cccc([N+](=O)[O-])c3n2)cc1 do in these assays?
Mdm2 MdmX PPI: 8.2; CSC inhib: 58.2; Beta cell apopt: 0.5; Gli-Sufu block: -16.2; GRIN3A LBD mod: 25.9*; MPTP inh: 2.3

What do the screens show for `O=C(CSc1nnnn1C1CCCC1)Nc1ccc(F)cc1`?
Mdm2 MdmX PPI: 22.4; CSC inhib: 3.7; Beta cell apopt: 8.6; Gli-Sufu block: 3.0; GRIN3A LBD mod: 0.5; MPTP inh: -1.6

What do the screens show for `Cc1ccc(NC2CCCN(C(=O)CN3C(=O)CSC3=O)C2)cc1C` (stereo unspecified)?
Mdm2 MdmX PPI: 11.1; CSC inhib: -0.6; Beta cell apopt: -7.7; Gli-Sufu block: -1.6; GRIN3A LBD mod: 11.1*; MPTP inh: -0.1

What do the screens show for `CCCCCCCCCC(=O)N/N=C(\C)c1cccnc1`?
Mdm2 MdmX PPI: -9.2; CSC inhib: 12.9; Beta cell apopt: 2.0; Gli-Sufu block: 3.5; GRIN3A LBD mod: 1.0; MPTP inh: -0.8

How did COC(=O)C1=C(C)N(Cc2ccccc2)C(=NCc2cc(OC)c(OC)c(OC)c2)N[C@H]1c1ccccc1 do in these assays?
Mdm2 MdmX PPI: 30.5; CSC inhib: 2.0; Beta cell apopt: -3.3; Gli-Sufu block: 12.1; GRIN3A LBD mod: -1.8

What do the screens show for `CCC(CC)C(=O)Nc1cccc(C(=O)Nc2ccc(S(=O)(=O)Nc3ccc(C)cc3)cc2)c1`?
Mdm2 MdmX PPI: 22.2; CSC inhib: 47.1; Beta cell apopt: 43.9; Gli-Sufu block: 7.3; GRIN3A LBD mod: 18.8*; MPTP inh: 11.0

What do the screens show for `Nc1c(-c2cccs2)cnc2c(-c3ccc(F)cc3)cnn12`?
Mdm2 MdmX PPI: -101.0; CSC inhib: -1.7; Beta cell apopt: 1.5; Gli-Sufu block: -185.0; GRIN3A LBD mod: 30.3*; MPTP inh: 1.5

Results for Cc1ccc2nc(N(CCN(C)C)C(=O)c3ccc4ccccc4c3)sc2c1 ?
Mdm2 MdmX PPI: 10.4; CSC inhib: -12.1; Beta cell apopt: -5.2; Gli-Sufu block: 49.5; GRIN3A LBD mod: 11.9*; MPTP inh: 0.2

Results for CCc1ccc(NC(=S)Nc2ccc3cn[nH]c3c2)cc1 ?
Mdm2 MdmX PPI: -0.9; CSC inhib: -1.3; Beta cell apopt: 0.3; Gli-Sufu block: -14.5; GRIN3A LBD mod: 13.7*; MPTP inh: 0.3

How did Oc1ccc(-c2csc(Nc3ccccn3)n2)cc1 do in these assays?
Mdm2 MdmX PPI: -173.1; CSC inhib: 35.4; Gli-Sufu block: -75.6; GRIN3A LBD mod: 31.2*; MPTP inh: 0.4

Results for CCN(C[C@H]1N[C@@](Cc2ccccc2)(C(=O)OC)[C@H]2C(=O)N(Cc3ccccc3)C(=O)[C@@H]12)C(=O)Nc1ccc(F)cc1 ?
Mdm2 MdmX PPI: 36.7; Gli-Sufu block: -1.2; GRIN3A LBD mod: -1.9; MPTP inh: 0.7

How did COc1ccc(OCCOC(=O)Nc2ccccc2)cc1 do in these assays?
Mdm2 MdmX PPI: -11.7; Beta cell apopt: 1.4; Gli-Sufu block: 2.1; GRIN3A LBD mod: 33.2*; MPTP inh: -0.6

What do the screens show for `COc1ccc(C(=O)OCC(=O)c2ccc[nH]2)cc1`?
Mdm2 MdmX PPI: -65.5; CSC inhib: -9.0; Beta cell apopt: -5.8; Gli-Sufu block: -20.9; GRIN3A LBD mod: 1.9; MPTP inh: 0.6

Results for CC1=C(CC(=O)c2ccccc2)C(=O)c2ccccc2C1=O ?
Mdm2 MdmX PPI: 43.9; CSC inhib: -15.1; Beta cell apopt: 98.0*; Gli-Sufu block: -7.0; GRIN3A LBD mod: 0.3; MPTP inh: 4.8

How did Cc1ccc2c(c1)N(C)/C(=C/c1cccc[n+]1CCO)S2 do in these assays?
Mdm2 MdmX PPI: 8.9; CSC inhib: 7.3; Beta cell apopt: 98.4*; Gli-Sufu block: 39.8; GRIN3A LBD mod: 0.9; MPTP inh: 0.0

Results for Cc1cc(S(=O)(=O)N2CCOCC2)ccc1OCC(=O)NCCCn1ccnc1 ?
Mdm2 MdmX PPI: -23.1; CSC inhib: -12.2; Beta cell apopt: -2.0; Gli-Sufu block: -7.6; GRIN3A LBD mod: -0.3; MPTP inh: 0.1

Results for Cc1ccc(S(=O)(=O)NNC(=O)c2cc3cc4ccccc4nc3s2)cc1 ?
Mdm2 MdmX PPI: 21.2; CSC inhib: 5.6; Gli-Sufu block: -3.9; GRIN3A LBD mod: 0.6; MPTP inh: 1.5

How did COc1ccccc1-c1sc2cc3c(cc2c1C#Cc1cncn1C)OCO3 do in these assays?
Mdm2 MdmX PPI: 19.6; CSC inhib: 138.0*; Beta cell apopt: 7.8; Gli-Sufu block: 7.6; GRIN3A LBD mod: -13.8; MPTP inh: 0.4

What do the screens show for `O=C(Nc1ccc(NC(=O)c2ccco2)cc1)c1ccc2c(c1)OCCO2`?
Mdm2 MdmX PPI: -27.4; CSC inhib: -2.6; Beta cell apopt: 3.4; Gli-Sufu block: 31.5; GRIN3A LBD mod: 10.1*; MPTP inh: 3.3

What do the screens show for `O=C(c1[nH]ncc1-c1ccccc1)C1CO1` (stereo unspecified)?
Mdm2 MdmX PPI: 22.4; CSC inhib: -12.2; Beta cell apopt: -12.8; Gli-Sufu block: 2.7; GRIN3A LBD mod: -0.2; MPTP inh: 2.1

What do the screens show for `CC12CCCc3c(O)cc(=O)n(c31)-c1ccccc12` (stereo unspecified)?
Mdm2 MdmX PPI: 26.4; CSC inhib: 2.3; Beta cell apopt: -1.7; Gli-Sufu block: -2.0; GRIN3A LBD mod: 21.3*; MPTP inh: -1.9

Results for O=[N+]([O-])c1ccc(Cl)cc1CN1CCCCCC1 ?
Mdm2 MdmX PPI: 20.5; CSC inhib: -8.5; Beta cell apopt: -8.6; Gli-Sufu block: 18.6; GRIN3A LBD mod: -2.2; MPTP inh: 0.0

Results for Cn1cc(/C=C2\SC(=S)N(NC(=O)c3ccccc3)C2=O)c2ccccc21 ?
CSC inhib: 7.0; Beta cell apopt: 4.6; Gli-Sufu block: -12.5; GRIN3A LBD mod: -0.7; MPTP inh: 2.1
